Data taken from the supplement of paper PMC6555819.

Key:
Assay in all cases: PBM binding z-score (relative to random genomic background probes); higher = stronger binding; sequences stand for … in GC…GCGATTGACAGCGTAGAATGAAGG
[1] = system: FXR:RXRa (NR concentration 270 nM, RXRa partner concentration 90 nM)
Method in brief: (§1)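 Regression normalization was applied to scanned fluorescence from custom Agilent 4×180K protein-binding microarrays. Before scanning, arrays were incubated 1 h with ligand-free nuclear receptor dimers, and binding was detected with antibodies against each partner (one per run). Binding z-scores use the random background probes as reference.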

[2] = system: LXRa:RXRa (NR concentration 270 nM, RXRa partner concentration 90 nM)
Method in brief: as §1

[3] = system: LXRa homodimer (NR concentration 270 nM)
Method in brief: as §1

[4] = system: LXRb:RXRa (NR concentration 270 nM, RXRa partner concentration 90 nM)
Method in brief: as §1

[5] = system: LXRb homodimer (NR concentration 270 nM)
Method in brief: as §1

[6] = system: PPARa:RXRa (NR concentration 270 nM, RXRa partner concentration 90 nM)
Method in brief: as §1

[7] = system: PPARg:RXRa (NR concentration 180 nM, RXRa partner concentration 90 nM)
Method in brief: as §1

[8] = system: PPARg:RXRa 270nM:90nM, anti-RXR (NR concentration 270 nM, RXRa partner concentration 90 nM)
Method in brief: as §1

[9] = system: PPARg:RXRa 30nM:10nM, anti-RXR (NR concentration 30 nM, RXRa partner concentration 10 nM)
Method in brief: as §1

[10] = system: PPARg:RXRa 90nM:30nM, anti-RXR (NR concentration 90 nM, RXRa partner concentration 30 nM)
Method in brief: as §1

| Sequence | PBM binding z-score [1] | PBM binding z-score [2] | PBM binding z-score [3] | PBM binding z-score [4] | PBM binding z-score [5] | PBM binding z-score [6] | PBM binding z-score [7] | PBM binding z-score [8] | PBM binding z-score [9] | PBM binding z-score [10] |
| --- | --- | --- | --- | --- | --- | --- | --- | --- | --- | --- |
| GATACAGGGGCAGCTAGAGGCCAGAGTATGGAAA | 0.0694 | 0.017 | -0.177 | 0.453 | -0.405 | 0.26 | 0.483 | 0.296 | -0.0735 | -0.078 |
| ATCTCTAGTTAAAAGTTCAGTGAATCCCGAGGAT | 0.652 | 1.49 | 1.82 | 0.877 | 1.25 | 1.64 | 1.4 | 3.41 | 1.59 | 3.49 |
| CGAACGAGGGCATGAGATGATAGCAAATGCCGAT | 0.416 | 0.173 | 0.0308 | -0.0144 | -0.705 | 1.22 | 1.5 | 0.73 | 0.325 | 0.278 |
| ATACCAAGGTGATCGCGAGGTCGTTGATACTAAC | 1.6 | 0.914 | 0.243 | 1.06 | -0.19 | 1.62 | 0.486 | 0.381 | -0.106 | 0.108 |
| TCGCCTAGGTCATTCAGGGGCCAGTATAGAAAGC | 4.82 | 3.45 | 0.443 | 3.13 | 0.742 | 3.8 | 1.91 | 2.45 | 2.3 | 2.02 |
| CCGACTGGGGCAAGGTAACCATAACGCACAGCCA | -0.249 | -0.173 | -0.437 | -0.227 | -0.817 | 0.552 | 1.47 | 1.14 | -0.222 | 0.712 |
| AGAATGAGGTTATACGTAGATCAGGGACGAAAGT | 2.37 | 1.79 | 0.0917 | 1.55 | -0.0358 | 3.23 | 1.83 | 2 | 0.651 | 1.6 |
| CCGACTGGGGCATAAGGGTACCATAAGCCAGCCC | -0.549 | -0.376 | -0.527 | -0.624 | -1.67 | 0.305 | 1.3 | 1.35 | -0.296 | 1.18 |
| AGACTGAGGTTATACGTAGATCAGGGAAGAAAGT | 1.99 | 2 | 0.184 | 1.55 | -0.196 | 2.58 | 0.936 | 0.937 | 0.367 | 0.756 |
| CCTTACGGGTCACTCGAGGTTATAGCATCGGAGT | 5.2 | 7.76 | 3.19 | 5.72 | -0.178 | 5.01 | 4.03 | 4.33 | 1.41 | 3.01 |
| CCTTACGGGTCACGAGGTTATCGCACGACGAGCG | 6.89 | 4.91 | 0.648 | 4.02 | 0.0453 | 5.78 | 7.31 | 6.79 | 3.29 | 5.64 |
| CCTCGGTGGACAGAAGGTCAGAGCTGTCCGCTTT | 1.33 | 1.62 | -0.089 | 0.847 | -0.688 | 1.75 | 0.418 | 2.42 | -0.194 | 1.62 |
| ATCTCTAGGTAACAAGTTCAGAGAAAGAGAGGAC | 0.853 | 0.957 | 0.71 | 0.814 | 0.838 | 1.67 | 1.71 | 2.04 | 0.949 | 1.76 |
| CTCGAAAGCTCGGTTGAGGTGAGTATACGGATAA | -0.222 | -0.554 | -0.444 | -0.393 | -0.608 | -0.294 | -0.189 | -0.312 | -0.328 | -0.403 |
| ACTTACGGGTCAACGAGTTTATAGCACGCGTATA | 6.09 | 4.46 | 1.02 | 4.03 | 0.714 | 5.4 | 5.37 | 5.02 | 2.4 | 4.12 |
| TCTTGTAGATCATTAGAGGTTAAGAAAGTGCGCT | 1.06 | 4.79 | 1.68 | 2.27 | 0.3 | 1.77 | -0.111 | 1.81 | 2.85 | 2.33 |
| TCATGTAGATCAGCAGGTTAAGAAAGCTGGCCAA | -0.0707 | 0.39 | -0.338 | 0.259 | -0.58 | 0.606 | -0.175 | 1.5 | 2.67 | 2.16 |
| CTACCAAGGTGAACAAGATCGTTGATTACTATTC | 0.605 | 0.479 | -0.171 | 0.709 | -0.457 | 1.31 | 0.756 | 0.973 | 0.161 | 0.606 |
| ATATCTAGGTTACATCCGGGTCATTCAGGCTATG | 2.52 | 4.41 | 1.93 | 3.04 | 1.64 | 4.41 | 6 | 5.11 | 2.4 | 4.09 |
| GCTAGCAGGCCATTTCGGTCACTCAATGACGGGC | -0.325 | -0.482 | -0.0904 | -0.799 | -0.792 | -0.343 | 0.224 | -0.461 | -0.633 | -0.697 |
| GCTCCGAGGACAAGGTCAGAGCTTTGTCCGTAGA | 1.79 | 1.33 | -0.653 | 1.05 | -1.37 | 2.23 | 0.168 | 1.15 | -0.379 | 0.299 |
| CGTCCAAGGACAGAGAGGTCAGTGAATGCCGAGT | 1.59 | 1.6 | 1.09 | 1.72 | -0.627 | 2.13 | 0.584 | 0.665 | -0.328 | -0.223 |
